According to PubChem BioAssay (NCI):
Compounds without any hit were thinned out: in the full panel of roughly 83,000, 20% have a hit.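 A percent growth of 40 corresponds to 60% growth inhibition; 0 means no net growth; -100 means all cells died. Active threshold: below 10.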 The source made the active and inactive calls.

test system: MDA-MB-468 breast; test: NCI-60 one-dose screen, 48 h (100 = growth as untreated, 0 = no growth, -100 = all killed); conditions: 10 µM unless noted

Compound	growth
Clc1cccc(/C=N/Nc2nc(N/N=C/c3cccc(Cl)c3)nc(N3CCCCC3)n2)c1	76.3% (inactive)
O=C1NC(=O)C(c2coc3cc(Br)ccc23)=C1c1c[nH]c2ccccc12	3.29% (active)
c1cc2[nH]ncc2cc1-c1nc2ccc3[nH]ncc3c2c2c1CCC2	3.92% (active)
COc1ccc(F)c(F)c1C(=O)c1cnc(NC2CCN(S(C)(=O)=O)CC2)nc1N	-59.4% (active)
C=C(C=O)[C@@H]1CC[C@]2(COC(C)=O)CC[C@]3(C)C(CC[C@@H]4[C@@]5(C)CC[C@H](OC(C)=O)C(C)(C)[C@@H]5CC[C@]43C)[C@@H]12 (stereo partly drawn)	5.16% (active)
COc1ccc(-c2cnc3ccnn3c2-c2cc(OC)c(OC)c(OC)c2)cc1	2.83% (active)
COc1cccc(C(=O)NNc2nc(N3CCN(C4CCCCC4)CC3)nc(N3CCN(C(c4ccccc4)c4ccccc4)CC3)n2)c1	13.6% (inactive)
Nn1c(N/N=C/c2nc3ccccc3s2)n[nH]c1=S	109% (inactive)
CCOC(=O)c1c(C)nc2c(c1N)/C(=C/c1cccs1)C(=O)N2c1ccc(OC)cc1	28.2% (inactive)
COc1ccc2c(c1)CCCC21C(=O)Nc2ccccc21 (stereo not drawn)	103% (inactive)
COc1cc(C(=O)/C=C/c2ccc(OCCCCCC[P+](c3ccccc3)(c3ccccc3)c3ccccc3)cc2)cc(OC)c1OC	-58.6% (active)
CCN(CC)CCSCCCNc1c(C)cnc2cc(Cl)ccc12	85.6% (inactive)
CC[C@H](Nc1nc(N)nc(N)c1Cl)c1nc2cccc(NCc3ccc(C(=O)NO)cc3)c2c(=O)n1-c1ccccc1	-34.3% (active)
